Experimental data from paper PMC5540273 (PLoS ONE, 2017).

Experiments:
PCTK2 = system: T1, PCTK2
T1 construct: gene CDK17

PFTK1 = system: T2, PFTK1
T2 construct: gene CDK14

PIK4CB = system: T3, PIK4CB
T3 construct: gene PI4KB
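Further: kd values determined as follow-up on hits from a single-replicate KINOMEscan panel screen.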

**Q.** How did the Kd (PCTK2) turn out when `Nc1ncnc2c1ncn2-c1cccc2ccccc12` [SKF-97184] was run?
**A.** > 10 µM

**Q.** How did the Kd (PDGFRA) turn out when `COc1cc2nccc(Nc3ccc(OCc4ccc(NC(C)=O)cc4)cc3)c2cc1OC.Cl` [GW440135] was run?
**A.** 60 nM

**Q.** What does the source list for `C[C@@H]1CC[C@H](C(=O)NC2CCCCC2)CN1c1cc(-c2ccc3c(N)n[nH]c3c2)nc(N)n1` [GSK2291363]?
**A.** Kd (PDPK1): 2.8 nM; Kd (PIP5K1A): 440 nM

**Q.** With `Cc1nn2c(=O)cc(N3CCOCC3)nc2n1Cc1cccc(Cl)c1Cl` [GSK2342769] as the compound, how does the Kd (PFTK1) read?
**A.** > 10 µM

**Q.** Which Kd (PIK3C2G) does the source give for `COc1ccc(-c2cc3c(C)nc(N)nc3n([C@H]3CC[C@H](OCCO)CC3)c2=O)cn1` here?
**A.** 0.92 nM

**Q.** And the Kd (PIK3CA)?
**A.** 0.45 nM

**Q.** And the Kd (PIK4CB)?
**A.** 46 nM

**Q.** Which Kd (PIK3C2G) does the source give for `COc1ccc(-c2cc3c(C)nc(N)nc3n([C@H]3CC[C@H](O)CC3)c2=O)cn1` here?
**A.** 0.46 nM

**Q.** What about the Kd (PIK3CA) of the same compound?
**A.** 0.34 nM

**Q.** What about the Kd (PIK3CG) of the same compound?
**A.** 0.32 nM

**Q.** What about the Kd (PIK4CB) of the same compound?
**A.** 25 nM

**Q.** `Cc1cccc(-c2nc(Nc3ccc4c(cnn4C)c3)c3ccccc3n2)n1` [GW876731] was tested. Which Kd (PIKFYVE) did it give?
**A.** 380 nM

**Q.** For `COc1cc2ncn(-c3cc(OCc4ccncc4Br)c(C(N)=O)s3)c2cc1OC` [GW854278], which Kd (PIP5K1C) is on record?
**A.** 610 nM

**Q.** For `FC(F)(F)c1ccc(-c2ncn(CCCN3CCOCC3)c2-c2ccncc2)cc1` [SB-217780], which Kd (PRKCD) is on record?
**A.** > 10 µM
